Hits are enriched below; roughly 11% of the tested compounds scored in any of these assays.
IMPase Li cell: cell-permeable IMPase inhibitors with lithium potentiation. CHO-M1 cells, IP1 TR-FRET (IP-One), carbachol + lithium. AID 1457. 210,000 tested, 0.35% active. Potency, µM (doses to about 59.4 µM), hits mostly inhibitors; active = well fitted inhibition curve with a large enough effect; inconclusive = small, poorly fitted or top-dose-only effect; inactive = no such curve, though single readings can be large or run the other way;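 note: IP1 builds up when IMPase is blocked and the TR-FRET signal falls; nearly all actives have a fitted effect of over 50% in size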
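Test compounds were applied to CHO-M1 cells previously cultured for 16–30 h at 2000 per well. A small lithium amount accompanied them; after 30 min at 37C, IP1 was quantified by TR-FRET.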
PNC inhibitor: perinucleolar compartment assembly inhibition; PC3M PTB-GFP, PNC prevalence imaging, 16 h; active compounds read low; activity change (PNC), negative = inhibition, % at 10 µM; 140,000 tested, 3.1% active; AID 2417;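 active = readout at or below -70, meaning at least 70% loss of cells showing the perinucleolar compartment, a nuclear body marking cancer cells; inconclusive = readout between -30 and a set limit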
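PC3M cells stably expressing PTB-GFP, 750–1000 cells/well, treated 16 h at 37 °C with compound (23 nl of library stock), in duplicate. After paraformaldehyde fixation and Hoechst stain, imaged at 20x; PNC prevalence scored by image analysis.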
HPGD block: inhibitors of human 15-hydroxyprostaglandin dehydrogenase (HPGD); purified HPGD, NADH fluorescence kinetic, PGE2 substrate; 150,000 tested, 4.3% active; Potency, µM, actives largely listed as inhibitors
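20 nM HPGD preincubated 15 min at room temperature with compound in 50 mM Tris-HCl pH 8, 0.01% Tween 20. Started with 1 mM NAD+ and 30 uM prostaglandin E2; NADH fluorescence (360/450 nm) read 5 times over 30-s intervals, last minus first.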
IMPase inh: IMPase inhibition in cells. CHO-M1 cells, IP1 accumulation, HTRF TR-FRET ratio. P97697. AID 901. 120,000 tested, under 10 active. inhibition (IP1 accumulation), % at 46.1 µM; active = well fitted curve in the direction sought with a large enough effect in the signal ratio, not every such curve was filed as active; inconclusive = small, poorly fitted or top-dose-only effect, or a change in a side signal; inactive = no such curve, though single readings can be large or run the other way; the % refers to the signal ratio;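 note: cells stimulated with carbachol in lithium chloride buffer; higher means more IMPase inhibition seen as more IP1 and lower FRET ratio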
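In this qHTS, compounds (final up to 46 uM) act on CHO-M1 cells that are then activated through the M1 receptor with carbachol, in pH 7.4 buffer containing 50 mM LiCl, for 30 min. IP1 accumulation is quantified by the IP-One immunoassay.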
ALDH1A1 inh: ALDH1A1 (human) enzyme inhibition; Potency, µM (doses to about 75.3 µM), actives largely listed as inhibitors; Purified ALDH1A1, NADH fluorescence, propionaldehyde substrate; AID 1030; 220,000 tested, 7.3% active
Target sequence (P00352 whole entry, looked up): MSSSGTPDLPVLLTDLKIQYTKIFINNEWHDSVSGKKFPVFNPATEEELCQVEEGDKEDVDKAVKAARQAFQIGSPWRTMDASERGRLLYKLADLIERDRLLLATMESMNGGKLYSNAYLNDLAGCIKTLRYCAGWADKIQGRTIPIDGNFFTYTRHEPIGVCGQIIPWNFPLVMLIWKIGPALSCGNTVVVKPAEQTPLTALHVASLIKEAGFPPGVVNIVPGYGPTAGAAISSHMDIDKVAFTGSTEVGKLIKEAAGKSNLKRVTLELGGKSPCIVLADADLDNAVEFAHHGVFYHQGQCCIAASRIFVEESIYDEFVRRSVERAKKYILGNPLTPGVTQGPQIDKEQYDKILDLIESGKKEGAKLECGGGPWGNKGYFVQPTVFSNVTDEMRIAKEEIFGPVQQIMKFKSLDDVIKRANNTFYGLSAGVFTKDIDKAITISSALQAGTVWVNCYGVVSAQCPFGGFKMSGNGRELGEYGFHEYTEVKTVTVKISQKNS
Of the large screens only hits and unclear results are named; the others gave an inactive call. Unless noted, calls come from the whole dose curve; as a rule, active = well fitted inhibition curve with a large enough effect (not every such curve was filed as active); inconclusive = small, poorly fitted or top-dose-only effect, or another doubt; inactive = no such curve, though single readings can be large or run the other way.

CN=CC1=C(O)CC(C)(C)CC1=O	none
Cc1nc2sc3c(c2c(=O)[nH]1)CCCC3	none (no result: PNC inhibitor, IMPase inh)
O=C(NNS(=O)(=O)c1ccc([N+](=O)[O-])cc1)c1cnn(-c2ccccc2)c1-n1cccc1	PNC inhibitor -100, ALDH1A1 inh inconclusive
CCn1c(SCC(=O)N/N=C(\C)c2ccco2)nnc1-c1ccccc1	ALDH1A1 inh 11µM (no result: PNC inhibitor, HPGD block, IMPase inh)
O=C1CCCN1CCC1CCN(C2CC(=O)N(c3ccc(F)cc3)C2=O)CC1 (stereo not given)	PNC inhibitor -112, ALDH1A1 inh 13µM
CC1(C)CC(=O)C(CC2=C(O)CC(C)(C)CC2=O)=C(O)C1	PNC inhibitor inconclusive, ALDH1A1 inh 8.9µM
Cc1ccccc1C(=O)N1CCN(c2ccc(NC(=S)NC(=O)c3cccs3)cc2)CC1	none (no result: PNC inhibitor, HPGD block, IMPase inh)
Cc1nn(Cc2ccccc2Cl)c(C)c1NC(=O)CCCn1nc([N+](=O)[O-])c(Cl)c1C	IMPase inh inconclusive, ALDH1A1 inh 8.91µM
O=C(O)[C@@H]1CN[C@@H](C(=O)O)C1	none (no result: PNC inhibitor, HPGD block, IMPase inh)
CC(=O)NN1C(=O)/C(=C\c2ccccc2)SC1=S	none
O=C1C(c2[nH]c3ccc(S(=O)(=O)O)cc3c2O)=Nc2ccc(S(=O)(=O)O)cc21	HPGD block inconclusive, ALDH1A1 inh inconclusive (no result: PNC inhibitor, IMPase inh)
CC1CCN(C(=O)c2ccc3c(Cl)c4c(nc3c2)CCCC4)CC1	ALDH1A1 inh 4.5µM (no result: PNC inhibitor, HPGD block, IMPase inh)
COc1cccc(-c2ccc3ncnc(N4CCOCC4)c3c2)c1	none (no result: PNC inhibitor, HPGD block, IMPase inh)
C[C@@H]1C[C@](C)(C(=O)c2ccc3ccccc3c2)C=C1c1ccc2ccccc2c1	none (no result: PNC inhibitor, IMPase inh)
c1ccncc1	none (no result: PNC inhibitor, IMPase inh)
N#CCCn1c(=O)cnc2cnc(Oc3cccc(Cl)c3)nc21	none (no result: PNC inhibitor, HPGD block, IMPase inh)
O=C(CSc1ccc(-c2ccco2)nn1)NC1CCCCC1	ALDH1A1 inh 4µM (no result: PNC inhibitor, HPGD block, IMPase inh)
Cc1ccc(CNC(=O)CSc2c3c(nc4ccc(Cl)cc24)CCCC3)o1	IMPase Li cell inconclusive, ALDH1A1 inh 8.9µM
O=C1CC(N2CCC(c3nc4ccccc4[nH]3)CC2)C(=O)N1c1ccccc1F (stereo not given)	ALDH1A1 inh 10µM (no result: PNC inhibitor, HPGD block, IMPase inh)
COCCOC(=O)c1c(C)oc2ccc(OC(=O)c3cccs3)cc12	PNC inhibitor -139.2
COc1ccc(/C=C(\C#N)C(=O)c2c(C)[nH]c3ccccc23)cc1OC	none (no result: IMPase inh)
CCC1=C2CC[C@H]3C(=O)N(c4ccccc4)C(=O)[C@H]3[C@H]2[C@@]2(Cc3ccccc3)C(=NCCOC)OC(=O)N2C1=O	none (no result: PNC inhibitor, IMPase inh)
CC(=O)n1c(COS(C)(=O)=O)nc2ccccc21	none (no result: PNC inhibitor, IMPase inh)
c1ccc(CCc2nn3c(-c4ccncc4)nnc3s2)cc1	PNC inhibitor inconclusive, HPGD block 5µM, ALDH1A1 inh 10µM
COc1cccc(CC2(CO)CCCN(CC3=Cc4cc(Cl)ccc4OC3)C2)c1 (stereo not given)	ALDH1A1 inh inconclusive (no result: PNC inhibitor, HPGD block, IMPase inh)
Cc1cc(/C=N/NC(=O)c2ccccn2)c(C)n1-c1cccc([N+](=O)[O-])c1	ALDH1A1 inh inconclusive (no result: PNC inhibitor, HPGD block, IMPase inh)
Cc1cccc(NC(=O)CSc2nc3[nH]ncc3c(=O)n2-c2ccccc2)c1	ALDH1A1 inh 4.5µM (no result: IMPase inh)
O=C(/C=C\c1ccc(O)c(O)c1)O[C@@H](Cc1ccc(O)c(O)c1)C(=O)O	HPGD block 28µM (no result: PNC inhibitor)
NNC(=O)c1cnn(-c2ccccc2)c1-n1cccc1	ALDH1A1 inh 0.71µM (no result: PNC inhibitor, HPGD block, IMPase inh)
CC(=O)Nc1nnc(SCC(=O)NCC2CCCO2)s1 (stereo not given)	PNC inhibitor -100, ALDH1A1 inh inconclusive
CCOC(=O)Cn1c(=NC(=O)c2ccc([N+](=O)[O-])s2)sc2ccccc21	none (no result: IMPase inh)
C[C@@H]1C[C@](C)(C(=O)c2ccco2)C=C1c1ccco1	ALDH1A1 inh 14µM (no result: PNC inhibitor, IMPase inh)
COCC(=O)O	none (no result: PNC inhibitor, IMPase inh)
CC(C)(C)NC(=O)C(c1ccncc1)N(Cc1cccs1)C(=O)Cn1nnc(-c2cccs2)n1 (stereo not given)	ALDH1A1 inh 4.5µM
COc1cc(CN(C2CCCCC2C)S(=O)(=O)c2ccc(S(=O)(=O)NC3CC3)cc2)cc(OC)c1OC (stereo not given)	none (no result: IMPase inh)
CCC1=C2CC[C@H]3C(=O)N(c4ccccc4)C(=O)[C@H]3[C@H]2[C@@]2(Cc3ccccc3)C(=NCCc3c[nH]c4ccccc34)OC(=O)N2C1=O	none (no result: PNC inhibitor, IMPase inh)
COCCCNC(=O)C1CCN(C(=O)c2cc3sccc3n2Cc2ccc(F)cc2)CC1	ALDH1A1 inh 10µM
O=C(c1ccc2nc[nH]c2c1)N1CCc2ccccc2C1	none (no result: PNC inhibitor, HPGD block, IMPase inh)
CCCNC(=O)C1CNc2ccccc2O1 (stereo not given)	HPGD block 25.1µM
Cc1cc(C)cc(-n2c(C)cc(/C=N/NC(=O)CSc3ncccn3)c2C)c1	ALDH1A1 inh 28µM
NCCCNC(=O)c1cc2ccccc2[nH]1	PNC inhibitor inconclusive
O=C(Nc1ccc(Cl)cc1)N1CCN(c2ccc3nnc(-c4ccc(F)cc4)n3n2)CC1	HPGD block inconclusive, ALDH1A1 inh 28µM
CC(=O)N1CC=CC1(CC(C)C)C(=O)O (stereo not given)	none (no result: PNC inhibitor, IMPase inh)
